Our source for the morphology score and SARS-CoV-2 infection rate values is the supplement of paper PMC13380429.

The subject of assay [1] is Vero E6 infected with SARS-CoV-2. The experiment in a line: morphology score (similarity to uninfected cells); higher = more like uninfected cells. Particulars: 24 h.
The test system is the same in assay [2]. Nature of the assay: SARS-CoV-2 infection rate relative to infected DMSO; higher = more infection, active = 60 or less. The following applies: 24 h.

On to `CC(=O)NC[C@H]1CN(c2ccc(N3CCN(C(=O)CO)CC3)c(F)c2)C(=O)O1` [eperezolid] (10 µM), for which, in assay [1], the morphology score is 0.0417. Also, the SARS-CoV-2 infection rate in assay [2] is 112% (inactive).

The compound `Fc1ccccc1-c1nc2ccn(Cc3ccc(-c4ccc(C(F)(F)F)cc4C(F)(F)F)nn3)cc-2n1` [tegobuvir] (10 µM) registered a morphology score in assay [1] of 0.081. Further, the SARS-CoV-2 infection rate in assay [2] is 102% (inactive).

As for `CCCCNc1c(C(=O)OCC)c(C)nc2c1cnn2CC` [tracazolate] (10 µM), the morphology score in assay [1] was found to be 0.174. Further, the SARS-CoV-2 infection rate in assay [2] was 92.5% (inactive).

Compound `Nc1nccc(-c2ccc3noc(-c4ccc(Cl)cc4)c3c2)n1` [PIM-1-Inhibitor-2] (10 µM) showed a morphology score in assay [1] of -0.089. The SARS-CoV-2 infection rate in assay [2] was 111% (inactive).

In assay [1], `NC(=O)CN1CCCC1=O` [piracetam] (10 µM) came in with a morphology score of -0.0282. In addition, in assay [2], the SARS-CoV-2 infection rate was 96.5% (inactive).

Regarding `Cc1cnc(Nc2ccc(OCCN3CCCC3)cc2)nc1Nc1cccc(S(=O)(=O)NC(C)(C)C)c1` [fedratinib] (0.833333 µM), in assay [1], the morphology score is -0.054. In addition, the SARS-CoV-2 infection rate in assay [2] was 99.5% (inactive).

Compound `CC(C)C[C@H](NC(=O)[C@@H](COC(C)(C)C)NC(=O)[C@H](Cc1ccc(O)cc1)NC(=O)[C@H](CO)NC(=O)[C@H](Cc1c[nH]c2ccccc12)NC(=O)[C@H](Cc1cnc[nH]1)NC(=O)[C@@H]1CCC(=O)N1)C(=O)N[C@@H](CCCNC(=N)N)C(=O)N1CCC[C@H]1C(=O)NNC(N)=O` [goserelin-acetate] (10 µM) registered a morphology score in assay [1] of 0.0827. Also, the SARS-CoV-2 infection rate in assay [2] is 109% (inactive).

In turn, `O=C(O)[C@H](O)[C@@H](O)[C@H](O[C@@H]1O[C@H](CO)[C@H](O)[C@H](O)[C@H]1O)[C@H](O)CO` [maltobionic-acid] (10 µM) yielded a morphology score in assay [1] of 0.138. The SARS-CoV-2 infection rate in assay [2] is 92.5% (inactive).
